Among the test systems are NCI-H23 lung; NCI-H226 lung; NCI-H322M lung; HOP-62 NSCLC; NCI-H460 lung; HOP-92 NSCLC; NCI-H522 lung; A549/ATCC NSCLC; 786-0 renal; COLO 205 colon; DU-145 prostate; K-562 leukemia; MALME-3M melanoma; MDA-MB-231 breast; RXF 393 renal; SF-268 CNS; SF-295 CNS; SF-539 CNS; UACC-257 melanoma; M14 melanoma.
Test in all cases: NCI-60 one-dose screen, 48 h (100 = growth as untreated, 0 = no growth, -100 = all killed)
What all share (conditions): 10 µM unless noted

The panel holds about 83,000 compounds, 20% with a hit somewhere; the sample as a whole holds those more often.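 Single-concentration screen, 48 h exposure, 96-well plates. Endpoint: percent growth. Below 10 = active.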 Unmarked numbers belong to inactive results. The source made the active and inactive calls.

As for `O=C1OCC2=C1C(c1cccc(F)c1)c1cc3c(cc1N2CCO)OCCO3` (stereo not given), the growth with NCI-H23 lung is 25.4%; in the experiment with NCI-H226 lung it was 26.2%; in the experiment with NCI-H322M lung, 45.3%; in the experiment on HOP-62 NSCLC, 30.5%; in the experiment on NCI-H460 lung, 9.42% (active); with HOP-92 NSCLC, 66.6%. The growth with NCI-H522 lung was 17.1%; in the experiment with A549/ATCC NSCLC it was 18.1%; in the experiment on 786-0 renal, 26.4%; in the experiment on COLO 205 colon it was -5.04% (active); with DU-145 prostate, 14.3%; in the experiment with K-562 leukemia it was 8.66% (active). Moreover, the growth was 46.2% in the experiment with MALME-3M melanoma; 24.8% in the experiment with MDA-MB-231 breast; 4.45% (active) in the experiment with RXF 393 renal; 34.5% with SF-268 CNS; -15.9% (active) with SF-295 CNS; -31.7% (active) in the experiment on SF-539 CNS. The growth is 89% in the experiment with UACC-257 melanoma and -9.63% (active) in the experiment on M14 melanoma.
For the compound `CO[C@H]1C[C@@H]2CC[C@@H](C)[C@@](O)(O2)C(=O)C(=O)N2CCCC[C@H]2C(=O)O[C@H]([C@H](C)C[C@@H]2CC[C@@H](O)[C@H](OC)C2)CC(=O)[C@H](C)/C=C(\C)[C@@H](O)[C@@H](OC)C(=O)[C@H](C)C[C@H](C)\C=C/C=C/C=C/1C`, the growth with NCI-H23 lung is 51.3%; in the experiment with NCI-H226 lung it was 47.9%; with NCI-H322M lung, 43.7%; in the experiment with HOP-62 NSCLC, 43.8%; with NCI-H460 lung, 31.9%; in the experiment with HOP-92 NSCLC it was 41.1%. The growth in the experiment on NCI-H522 lung is 39.4%; in the experiment on A549/ATCC NSCLC, 35.1%; in the experiment with 786-0 renal, 42.1%; in the experiment on COLO 205 colon it was 44.3%; with DU-145 prostate, 42.1%; with K-562 leukemia, 24.4%. Also, the growth is 35.1% in the experiment with MALME-3M melanoma; 49.6% with MDA-MB-231 breast; -4.23% (active) with RXF 393 renal; 39.3% in the experiment on SF-268 CNS; 22.4% with SF-295 CNS; 27.4% with SF-539 CNS. Besides, the growth with UACC-257 melanoma was 53%; in the experiment with M14 melanoma it was 50.3%.
Turning to `COC(=O)[C@@H](OC)[C@@H]1Cc2cc3cc(OC4CC(OC5CC(O)C(O)C(C)O5)C(O)C(C)O4)c(C)c(O)c3c(O)c2C(=O)[C@H]1OC1CC(OC2CC(OC3CC(C)(O)C(O)C(C)O3)C(O)C(C)O2)C(O)C(C)O1` (stereo not given in full), the growth with NCI-H23 lung is -47.3% (active); with NCI-H226 lung, -41.9% (active); with NCI-H322M lung, 12.3%; in the experiment on HOP-62 NSCLC it was 6.33% (active); in the experiment on NCI-H460 lung, 4.95% (active); in the experiment on HOP-92 NSCLC, -15.6% (active). In addition, the growth in the experiment on NCI-H522 lung is -30.3% (active); in the experiment on A549/ATCC NSCLC it was 8.71% (active); with 786-0 renal it was 9.07% (active); in the experiment with COLO 205 colon, -37.2% (active); in the experiment with DU-145 prostate, 10.2%; in the experiment on K-562 leukemia it was 4.16% (active). Also, the growth is -58% (active) with MALME-3M melanoma; -8.44% (active) in the experiment with MDA-MB-231 breast; -73% (active) in the experiment with RXF 393 renal; 3.86% (active) with SF-268 CNS; -10.6% (active) in the experiment on SF-295 CNS; -41.6% (active) in the experiment on SF-539 CNS. The growth is -11.2% (active) in the experiment on UACC-257 melanoma and -71.5% (active) with M14 melanoma.
`CCN1CCN(Cc2ccc(NC(=O)Nc3nc(-c4cc(OC)c(OC)c(OC)c4)cs3)cc2C(F)(F)F)CC1`: the growth in the experiment with NCI-H23 lung was 37.6%; with NCI-H226 lung it was 56.8%; with NCI-H322M lung it was 63%; with HOP-62 NSCLC, 49.9%; in the experiment on NCI-H460 lung, -1.08% (active); with HOP-92 NSCLC, 54.4%. The growth with NCI-H522 lung was 55.9%; in the experiment on A549/ATCC NSCLC it was 26.1%; in the experiment with 786-0 renal it was -50.9% (active); in the experiment with COLO 205 colon it was -68.4% (active); in the experiment with DU-145 prostate it was 38.7%; with K-562 leukemia, -9.87% (active). For the same compound, the growth in the experiment with MALME-3M melanoma was -49.8% (active); with MDA-MB-231 breast, -13.8% (active); with RXF 393 renal, 22.6%; in the experiment on SF-268 CNS, 34.8%; with SF-295 CNS, -38% (active); with SF-539 CNS, -6.61% (active). Further, the values for the growth in the experiment on UACC-257 melanoma and with M14 melanoma were -13.1% (active) and -78.6% (active), respectively.
Turning to `COc1cc(CCc2cc(NC(=O)c3ccc(N4C[C@@H](C)N[C@@H](C)C4)cc3)n[nH]2)cc(OC)c1`, the growth in the experiment on NCI-H23 lung was 40.1%; in the experiment with NCI-H226 lung, 46.1%; in the experiment with NCI-H322M lung it was 22.7%; with HOP-62 NSCLC, 38.1%; with NCI-H460 lung, 24.6%; in the experiment with HOP-92 NSCLC, 54.4%. Further, the growth was 40.4% in the experiment on NCI-H522 lung; 37.4% with A549/ATCC NSCLC; 38.6% in the experiment on 786-0 renal; 9.19% (active) in the experiment on COLO 205 colon; 37.7% in the experiment on DU-145 prostate; 8.61% (active) with K-562 leukemia. Further, the growth with MALME-3M melanoma is 26.6%; in the experiment with MDA-MB-231 breast it was 44.2%; in the experiment with RXF 393 renal it was -10.1% (active); with SF-268 CNS it was 39.4%; with SF-295 CNS, 62.4%; with SF-539 CNS, 16.9%. Besides, the growth with UACC-257 melanoma was 3.28% (active); in the experiment with M14 melanoma it was 18%.
Turning to `Cc1nc2ccc(-n3ncc(C(=O)c4cc5ccccc5[nH]4)c3N)cc2[nH]1`, the growth in the experiment on NCI-H23 lung was 74%; in the experiment on NCI-H226 lung, 48.4%; in the experiment on NCI-H322M lung, 86.5%; with HOP-62 NSCLC it was 55.9%; with NCI-H460 lung, 5.14% (active); in the experiment with HOP-92 NSCLC, 74.8%. In addition, the growth in the experiment on NCI-H522 lung was 36.5%; in the experiment with A549/ATCC NSCLC it was 36.9%; with 786-0 renal, 55.2%; in the experiment with COLO 205 colon, 38.7%; with DU-145 prostate it was 60.7%; in the experiment on K-562 leukemia, 17.4%. Also, the growth in the experiment on MALME-3M melanoma was 64.5%; in the experiment with MDA-MB-231 breast, 53.9%; in the experiment on RXF 393 renal, 15.5%; in the experiment with SF-268 CNS, 50.5%; with SF-295 CNS it was 53.5%; in the experiment on SF-539 CNS, -2.11% (active). The growth in the experiment on UACC-257 melanoma is 79.5%; with M14 melanoma, 61.1%.
In the case of `O=C(c1ccc(F)c(F)c1Nc1ccc(I)cc1F)N1CC(O)([C@@H]2CCCCN2)C1`, the growth with NCI-H23 lung was 13.9%; in the experiment on NCI-H226 lung, 39.4%; in the experiment on NCI-H322M lung, 13.5%; with HOP-62 NSCLC, 17.7%; with NCI-H460 lung, 18.8%; in the experiment with HOP-92 NSCLC, -47.8% (active). The growth in the experiment on NCI-H522 lung was 18.8%; in the experiment on A549/ATCC NSCLC, 14.2%; in the experiment on 786-0 renal, 29.1%; in the experiment on COLO 205 colon, -63.9% (active); in the experiment with DU-145 prostate, 46.3%; in the experiment on K-562 leukemia, -26.8% (active). The growth with MALME-3M melanoma is -21.8% (active); in the experiment with MDA-MB-231 breast it was 0.9% (active); with RXF 393 renal, -32.3% (active); in the experiment with SF-268 CNS it was 44.6%; with SF-295 CNS, 54.9%; with SF-539 CNS, 29.2%. Moreover, the growth in the experiment on UACC-257 melanoma is -10.8% (active); in the experiment on M14 melanoma it was -30.6% (active).

The values are drawn from PubChem BioAssay (NCI).
